Screening data as filed in PubChem BioAssay.
Dicer processing: inhibitors of Dicer pre-microRNA processing, primary screen, biochemical, cat-ELCCA, chemiluminescence. cat-ELCCA pre-miR-21 Dicer processing; active compounds read high. Endoribonuclease Dicer (Homo sapiens), Q9UPY3. hit rate 6% among 47,000. z-score at 25 µM. AID 1347074, 2019; in the data active means z-score above about 3, passing the limit was not always enough;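 further: plate controls were vehicle for no effect and no enzyme for full effect; higher signal means more uncleaved substrate so more Dicer inhibition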
Starred values were filed as active, the others as inactive. Many of the other results were omitted from the sample, so hits are more common in it than they were.

SMILES	Dicer processing
COc1ccccc1C(C[N+](=O)[O-])c1c(N)n(C)c(=O)n(C)c1=O (stereo not given)	-1.7
O=C(CSc1nnc2ccccn12)Nc1nc(-c2ccc(Cl)cc2)ns1	-2.9
Cc1nnsc1-c1nc2cccc(C)c2c(=O)o1	3.4*
Cc1ccc(-c2nc3n(n2)C(=O)CC(c2ccc4c(c2)OCO4)S3)cc1 (stereo not given)	-0.11
CCN(CC)CC#Cc1cccc(C)c1	5*
CSc1nnc(/N=C/c2c(O)ccc3ccccc23)s1	-0.23
COc1ccc(-n2c(/C=C/N(C)C)c([N+](=O)[O-])c3ccc(O)c(CN(C)C)c32)cc1	3.5*
NCCCC[C@H](NC(=O)C(F)(F)F)C(=O)O	0.36
O=C(O)CCC(=O)Nc1cc2c(cc1Br)OCCO2	0.22
Cc1ccc(C2CC(=O)Oc3c2c(=O)n(C)c2ccccc32)cc1 (stereo not given)	1.5
COc1ccc(C2CC(=O)C3=C(C2)Nc2ccccc2NC3c2ccc(F)cc2)cc1 (stereo not given)	1.6
CCOc1ccccc1/C=C1N=C(/C=C/c2ccccc2)OC/1=O	2
CCOC(=O)c1[nH]c(C)c(CC)c1C	4.3*
O=c1[nH]c(=O)n(C2CCCO2)cc1F (stereo not given)	1.7
COc1ccc(/C(O)=C2\C(=O)C(=O)N(c3ccccn3)C2c2cccc(Cl)c2)cc1 (stereo not given)	-0.51
CCC(C)C(C(=O)O)N1C(=O)NC2NC(=O)NC21 (stereo not given)	1.2
S=C(NN=C1CCCCCC1)Nc1ccccc1	2.6
CC(=O)NC(Nc1ccc(C(F)(F)F)cc1)(C(F)(F)F)C(F)(F)F	-1.7
COc1ccccc1C1C(C#N)=C2N=C(N)c3ccccc3N2C2=C1C(=O)CC(C)(C)C2 (stereo not given)	5*
O=C(O)c1cc2n(n1)C(C(F)(F)F)CC(c1ccco1)N2 (stereo not given)	-0.34
Cc1cc(OCOc2ccc(Cl)c(C)c2)ccc1Cl	-1.3
CCOc1ccc(S(=O)(=O)N(C)Cc2cc3ccccc3o2)cc1	2.1
O=C1CC(Nc2ccc(O)cc2)C(=O)N1c1ccccc1 (stereo not given)	-3.4
O=C1CC(NCCc2ccc(Cl)cc2)C(=O)N1c1ccc(Br)cc1 (stereo not given)	4.6*
COc1ccc(Nc2ccc([N+](=O)[O-])c(Nc3ccc(OC)cc3)n2)cc1	-0.43
SMILES	Dicer processing
Cc1cc2n(n1)C(c1ccccc1Cl)Nc1c(C)cccc1-2 (stereo not given)	5.9*
O=c1c(Nc2ccccc2)c(Nc2ccccc2)c1=O	7.3*
CN(C)c1cccc(N2C(=S)SC3CS(=O)(=O)CC32)c1 (stereo not given)	-0.91
Cc1ccc(C2CC(=O)C3=C(C2)Nc2ccccc2NC3c2ccncc2)cc1 (stereo not given)	0.12
CCCCOC(=O)n1c(=O)oc2ccccc21	6.6*
Cc1ccc(S(=O)(=O)NC(=O)Nc2nc(-c3ccc(C)c(Cl)c3)c(C)s2)cc1	-1.6
CCn1c(SCc2ccc(C(=O)O)o2)nnc1-c1ccc(Cl)cc1	1.6
S=C(Nc1cccc(Cl)c1)N1CCCc2ccccc21	-0.83
Nc1nc(-c2ccc(Br)cc2)cc(C(F)(F)F)n1	0.66
COC(=O)C(CCSC)NC(=O)c1cc2c(n(-c3ccccc3)c1=O)CCCC2=O (stereo not given)	2.1
O=C(Oc1ccc(Br)cc1C1SCCS1)c1ccc(Cl)cc1	6.6
O=C(O)C1C2C=CC3(CN(CCc4ccccc4)C(=O)C13)O2 (stereo not given)	-0.96
O=c1cc(NCc2ccccc2)n(-c2ccccc2)c(=O)n1-c1ccccc1	0.38
CCOC(=O)N/N=C/c1ccccc1O	-0.19
CCCN1C(=O)C2(/C(=C(/O)c3ccccc3)C(=O)C(=O)N2CCCN(C)C)c2ccccc21 (stereo not given)	4.4*
CC(CN(C)C)CN1c2ccccc2Sc2ccccc21 (stereo not given)	0.42
COC(=O)C1=NN(c2ccccc2Cl)C2C(=O)N(c3ccccc3OC)C(=O)C12 (stereo not given)	-0.45
CCOC(=O)C1=NOC2C(=O)N(c3ccc(Cl)cc3)C(=O)C12 (stereo not given)	3.7*
C=CCOc1c(Cl)cc(C2C(C#N)=C(N)Oc3cc(O)ccc32)cc1OC (stereo not given)	-0.24
COc1ccc(C(=O)Cn2cnc3c(C#N)c4n(c3c2=O)CCCCC4)cc1	0.4
CCCCCCCc1ccc(C(=O)NC(=S)NCc2ccco2)cc1	-3.5
Cc1c(C#N)c(Sc2cccc(C(F)(F)F)c2)nc2ccccc12	-1.1
COC(=O)c1sc(Br)c(Br)c1O	-0.72
CSc1ccc(C(Nc2ccccn2)c2ccc3ccc(C)nc3c2O)cc1 (stereo not given)	-0.44
CN(C)CCCN1c2ccccc2CCc2ccc(Cl)cc21	25
SMILES	Dicer processing
O=C1CC(c2ccc3c(c2)OCO3)c2c(ccc3ccccc23)N1 (stereo not given)	0.95
O=C1C(=O)C(c2ccccc2)C(=O)C1c1ccccc1 (stereo not given)	1.6
Cc1ccc(Nc2nc(C(F)(F)F)cs2)cc1	0.07
O=C1CC(c2ccccc2)CC(=O)N1c1ccc(N2CCOCC2)cc1	-0.18
O=S(=O)(CCSc1nccc(-c2cccs2)n1)c1ccc(F)cc1	0.76
Cc1nc2ccc(Br)cc2c(-c2ccccc2)c1C(=O)O	-0.82
COC(=O)/C(C#N)=C/c1ccccc1C	2.4
O=[N+]([O-])c1ccc(-c2n[nH]c(=S)o2)cc1	0.71
CC(=O)Nc1ccc(C(C)(C)C)cc1Br	0.75
NNC(=O)c1cc(COc2cc(Cl)cc(Cl)c2)on1	1.9
N#Cc1c(-c2ccc(Cl)cc2)cc(-c2ccccc2)[nH]c1=S	3.8*
Nc1ccc(-c2nc3cc(N)ccc3o2)cc1	-0.37
COC(=O)c1ccc(Cn2c(=O)cc(N)n(-c3ccccc3C)c2=O)cc1	-2.2
COC(=O)c1sc2ncccc2c1N	-0.44
O=C(COc1ccccc1)NC1CCSC1=O (stereo not given)	3.4*
CC1=C(C(=O)OC(C)C)C(c2ccccc2F)C2=C(CC(c3cccs3)CC2=O)N1 (stereo not given)	0.56
COc1ccc(OC)c(Nc2nc3nonc3nc2Nc2cccc(Br)c2)c1	2
COC(=O)/C=C1/NCC(OC(=O)c2ccc(C(C)(C)C)cc2)CNC1=O (stereo not given)	4.4*
CN(C1CCCCC1)S(=O)(=O)c1ccc(S(=O)(=O)c2ccccc2)s1	-1.7
COc1cc(S(=O)(=O)n2nnc3ccccc32)ccc1Cl	1.1
Cn1c(-c2ccc(F)cc2)cnc1NCc1cc(Br)ccc1F	3.1*
CCOC(=O)Cc1csc(NC(=O)c2ccccc2F)n1	-0.37
Cc1ccccc1Nc1nc(C2(C)CC(C(C)C)C(=O)O2)cs1 (stereo not given)	-0.01
O=C(NCC(O)COc1ccc([N+](=O)[O-])cc1)Nc1cccs1 (stereo not given)	-0.59
COc1ccc(OC)c(CN2CCN(Cc3ccc(OC)c(Br)c3)CC2)c1	-0.14
SMILES	Dicer processing
CC1=C2CCCC2CC/C1=N\NC(N)=O (stereo not given)	-0.44
CC(CO)(CO)NC(=S)NC1CC1	-0.89
O=C(c1cnn2c1NC(c1ccc(F)cc1)CC2C(F)(F)F)N1CCCCC1 (stereo not given)	0.98
Cn1c2c(c(=O)n(C)c1=O)C(c1cccc(OC(=O)c3ccccc3)c1)C1=C(N2)c2ccccc2C1=O (stereo not given)	0.51
COC(=O)c1cccc(C(=O)Oc2ccc(OC)cc2)n1	0.13
COc1ccc(-c2cc(OC(=O)c3ccccc3C)c3c(C)oc(C)c3c(=O)c2)cc1	6.7*
CCCS(=O)(=O)C1=C(N)OC(c2ccccc2)=C(C#N)C1c1ccccc1 (stereo not given)	2.4
Cc1nc(C(F)(F)F)ccc1C(=O)N1CCSCC1	-0.12
Cc1ccc(-c2cc(Cc3cccs3)c(=O)[nH]n2)cc1	16
